The values below come from PMC5540273 (PLoS ONE, 2017).
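Also: KINOMEscan kinase panel screen.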

The subject of this assay is ACVR1B. Particulars: concentration: 1 μM, replicates: in singlicate; n = 1.
In the case of `Nc1n[nH]c2ncc(-c3ccccc3)cc12` [SB-517081], the “%Inh” value is 0%.
Consider `COc1cc(Nc2nccc(N3CCC(NC(=O)C4COc5ccccc5O4)C3)n2)cc(OC)c1OC` (stereo not drawn) [GSK1379761], for which the “%Inh” value turned out to be 0%.
In the case of `COc1cc2ncn(-c3cc(OCCCc4ccccc4)c(C(N)=O)s3)c2cc1OC` [GSK205189], the “%Inh” value is reported as 0%.
For the compound `CCC(=O)c1c(-c2ccccc2)c2cc(Cl)ccc2c(=O)n1Cc1cc(C(=O)NC2CC2)n(C)n1`, the “%Inh” value was 0%.
Consider `C[C@@H]1CC[C@H](C(=O)NC2CCCCC2)CN1c1cc(-c2ccc3c(N)n[nH]c3c2)nc(N)n1` [GSK2291363], for which the “%Inh” value was 0%.
Take `CCc1ccc(-c2ccc3c(c2)-c2nn(C)cc2S(=O)(=O)N3C)cc1`: the “%Inh” value was 0%.
As for `Cc1nnc(-c2ccc(C)c(-c3ccc(C(=O)O)cc3)c2)o1` [GW608005], the “%Inh” value is given as 0%.
Turning to `COc1cc(OC)cc(-c2cc3cnc(N)nc3nc2NC(=O)NC(C)(C)C)c1`, the “%Inh” value came to 10%.
In the case of `COC(=O)c1c(-c2ccccc2)c2cc(Br)ccc2c(=O)n1Cc1ccc(S(C)(=O)=O)cc1`, the “%Inh” value turned out to be 0%.
For the compound `Cl.NS(=O)(=O)c1cccc(Nc2cc(-c3ccc(F)cc3)n[nH]2)c1` [GW824645], the “%Inh” value is 0%.
In the case of `CCC(=O)c1c(-c2ccccc2)c2cc(Cl)ccc2c(=O)n1Cc1cc(S(C)(=O)=O)n(CC(N)=O)n1`, the “%Inh” value worked out at 0%.
For `COc1cc2nccc(Nc3ccc(OCc4ccc(NC(C)=O)cc4)cc3)c2cc1OC.Cl` [GW440135], the “%Inh” value is given as 0%.
For `COc1cccc(C2=C(Nc3cccc(C(=O)O)c3)C(=O)NC2=O)c1` [SB-390770], the “%Inh” value is on record as 18%.
For `CN1C(=O)C(Nc2cc(Cl)c(O)c(Cl)c2)=C(c2ccc(Cl)cc2)C1=O` [SB-404321], the “%Inh” value was 0%.
The result for `O=C(Nc1n[nH]c2cc(-c3ccccc3F)ccc12)C1CC1` [SB-733371] reads 1%.
For `COc1cc2nccc(Nc3cccc(Oc4ccccc4)c3)c2cc1OC.Cl` [GW284543], the “%Inh” value is 12%.
Consider `COc1cc2ncn(-c3cc(OCc4ccncc4)c(C(N)=O)s3)c2cc1OC` [GSK336313], for which the “%Inh” value was determined as 0%.
For the compound `Cc1ccc(Oc2ccc(Nc3ncnc4cc[nH]c34)cc2C)cn1`, the “%Inh” value is given as 27%.
`COc1ccc(-n2cnc3c(N)ncnc32)cc1` [SKF-97236]: the “%Inh” value was 21%.
Consider `O=C(NCCNc1ccnc(Nc2ccc(F)cc2)n1)Nc1ccc2c(c1)OCO2` [GSK1379882], for which the “%Inh” value is reported as 0%.
Consider `COc1ccc(-c2cc3c(C)nc(N)nc3n([C@H]3CC[C@H](O)CC3)c2=O)cn1`, for which the “%Inh” value is listed as 0%.
As to `O=C(Nc1ccc2c(c1)OCO2)NC1CCN(c2ccnc(NCc3ccc(F)cc3)n2)CC1` [GSK1379859], the “%Inh” value is given as 0%.
With `O=c1cc(N2CCOCC2)nc2n(Cc3ccc(F)c(Cl)c3)ccn12` [GSK2297099], the “%Inh” value worked out at 0%.
`CCC(=O)c1c(-c2ccccc2)c2cc(Cl)ccc2c(=O)n1Cc1ccc(C(=O)O)cc1`: the “%Inh” value is 0%.
With `CCS(=O)c1ccc(-c2coc3ccc(-c4nnc(C)o4)cc23)cc1` (stereo not drawn) the figure was 0%.
For `CC(C)(C)c1ccc(C(=O)Nc2cn3cc(-c4ccccc4)ccc3n2)cc1`, the “%Inh” value was 0%.
As for `Nc1nc(N)c2nc(-c3ccccc3)[nH]c2n1` [SKF-12778], the “%Inh” value was determined as 18%.
For `Cc1nc(N(C)[C@H]2CN(C(=O)CC#N)CC[C@H]2C)c2cc[nH]c2n1`, the “%Inh” value worked out at 8%.
For the compound `CCC(=O)c1c(-c2ccccc2)c2cc(Cl)ccc2c(=O)n1Cc1cc(S(C)(=O)=O)n(CCC(C)(C)O)n1`, the “%Inh” value came out at 10%.
On to `CCn1c(-c2nonc2N)nc2ccccc21` [SB-693162/GW549034], for which the “%Inh” value was found to be 1%.
Consider `CCn1c(-c2ccoc2)nc2cnccc21` [SB-733887], for which the “%Inh” value was 0%.
The result for `Cc1cccc(-c2cc(-c3c[nH]nc3-c3ccccn3)ccn2)c1` [GW679395] reads 0%.
Turning to `Nc1ncnc2c1ncn2-c1cccc(F)c1` [SKF-97560], the “%Inh” value worked out at 0%.
Take `CN1C(=O)C(Nc2ccccc2)=C(c2ccccc2)C1=O` [SB-300079]: the “%Inh” value came to 8%.
With `OCCCNc1nccc(-c2c(-c3cccc(C(F)(F)F)c3)nn3cc(C(F)(F)F)ccc23)n1` [GW630813], the “%Inh” value is given as 0%.
As for `COc1ccc(-c2cc3c(C)nc(N)nc3n([C@H]3CC[C@H](OCCO)CC3)c2=O)cn1`, the “%Inh” value turned out to be 9%.
